Laboratory results taken from PubChem BioAssay (NCATS).
Inconclusive results are not listed. Activity calls are given as the source filed them. Unless noted, calls come from the whole dose curve.

What was measured:
[1] = qHTS for Inhibitors of the Functional Ribonucleoprotein Complex (vRNP) of Lassa (LASV) Arenavirus: LASV Primary Screen - GLuc reporter signal (AID 1347082; calls by dose curve; tested in HEK293 reporter line; note: nearly all actives have a fitted effect of over 60% in size; note: potency is the fitted concentration of half-maximal effect)
[2] = qHTS for Inhibitors of the Functional Ribonucleoprotein Complex (vRNP) of Lassa (LASV) Arenavirus: Viability assay - alamar blue signal for LASV Primary Screen (AID 1347083; calls by dose curve; tested in HEK293 reporter line; note: nearly all actives have a fitted effect of over 80% in size; note: potency is the fitted concentration of half-maximal effect)
[3] = qHTS for Inhibitors of the Functional Ribonucleoprotein Complex (vRNP) of Lymphocytic Choriomeningitis Arenaviruses (LCMV): Viability assay - alamar blue signal for LCMV Primary Screen (AID 1347085; calls by dose curve; tested in HEK293 reporter line; note: nearly all actives have a fitted effect of over 80% in size; note: potency is the fitted concentration of half-maximal effect)
[4] = target: Nucleoprotein (Lymphocytic choriomeningitis virus (strain Armstrong)) (UniProt P09992); assay: qHTS for Inhibitors of the Functional Ribonucleoprotein Complex (vRNP) of Lymphocytic Choriomeningitis Arenaviruses (LCMV): LCMV Primary Screen - GLuc reporter signal (AID 1347086); note: nearly all actives have a fitted effect of over 70% in size; note: potency is the fitted concentration of half-maximal effect
Nucleoprotein (Lymphocytic choriomeningitis virus (strain Armstrong)), sequence (P09992 whole entry, looked up): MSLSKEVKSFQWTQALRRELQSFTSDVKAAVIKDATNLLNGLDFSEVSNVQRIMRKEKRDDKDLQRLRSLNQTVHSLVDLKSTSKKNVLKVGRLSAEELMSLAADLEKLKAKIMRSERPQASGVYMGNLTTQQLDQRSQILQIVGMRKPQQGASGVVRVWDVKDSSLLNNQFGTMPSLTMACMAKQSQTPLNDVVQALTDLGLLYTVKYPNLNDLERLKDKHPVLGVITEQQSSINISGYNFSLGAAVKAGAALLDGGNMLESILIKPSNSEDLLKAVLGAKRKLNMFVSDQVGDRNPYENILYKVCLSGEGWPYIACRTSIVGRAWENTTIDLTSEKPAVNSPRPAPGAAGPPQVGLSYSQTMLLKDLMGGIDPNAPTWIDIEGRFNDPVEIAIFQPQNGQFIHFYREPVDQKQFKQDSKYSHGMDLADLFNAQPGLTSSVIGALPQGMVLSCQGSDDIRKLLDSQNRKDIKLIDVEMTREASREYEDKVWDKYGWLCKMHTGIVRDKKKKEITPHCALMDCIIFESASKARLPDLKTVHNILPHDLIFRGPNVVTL

[5] = qHTS of pediatric cancer cell lines to identify multiple opportunities for drug repurposing: Primary screen for TC32 cells (AID 1347089; active = well fitted curve in the direction sought with a large enough effect; an effect the other way counts as inactive or inconclusive; note: nearly all actives have a fitted effect of over 60% in size)
Procedure, shortened: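 Measured quantity: luminescence from CellTiter-Glo, reflecting metabolically active TC32 cells following 48 h of compound. Curves came straight from multi-point titrations, with 8 or 11 points in primary and 11 in confirmatory screening.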

[6] = qHTS of pediatric cancer cell lines to identify multiple opportunities for drug repurposing: Primary screen for DAOY cells (AID 1347090; active = well fitted curve in the direction sought with a large enough effect; an effect the other way counts as inactive or inconclusive; note: nearly all actives have a fitted effect of over 55% in size; note: potency is the fitted concentration of half-maximal effect)
Procedure, shortened: (§1)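 Eight- or eleven-point concentration series, 48 h treatment at 37 degrees C in growth media; readout CellTiter-Glo luminescence. Potency and efficacy were taken from the concentration-response curves.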

[7] = qHTS of pediatric cancer cell lines to identify multiple opportunities for drug repurposing: Primary screen for SJ-GBM2 cells (AID 1347091; active = well fitted curve in the direction sought with a large enough effect; an effect the other way counts as inactive or inconclusive; note: potency is the fitted concentration of half-maximal effect)
Procedure, shortened: as §1

[8] = qHTS of pediatric cancer cell lines to identify multiple opportunities for drug repurposing: Primary screen for A673 cells (AID 1347092; active = well fitted curve in the direction sought with a large enough effect; an effect the other way counts as inactive or inconclusive; note: nearly all actives have a fitted effect of over 45% in size; note: potency is the fitted concentration of half-maximal effect)
Procedure, shortened: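 Cells are plated, rested 5 h, dosed by pintool, incubated 48 h, then lysed with CellTiter-Glo and read by luminescence. DMSO is the neutral control; bortezomib at 2.3 uM final is the positive control.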

[9] = qHTS of pediatric cancer cell lines to identify multiple opportunities for drug repurposing: Primary screen for SK-N-MC cells (AID 1347093; active = well fitted curve in the direction sought with a large enough effect; an effect the other way counts as inactive or inconclusive; note: potency is the fitted concentration of half-maximal effect)
Procedure, shortened: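 Metabolically active cells were quantified by ATP-dependent luminescence (CellTiter-Glo, 15 min at room temperature) following 48 h treatment. Cells had been plated at 500-1,000 per well and settled for 5 h beforehand.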

[10] = qHTS of pediatric cancer cell lines to identify multiple opportunities for drug repurposing: Primary screen for BT-37 cells (AID 1347094; active = well fitted curve in the direction sought with a large enough effect; an effect the other way counts as inactive or inconclusive; note: potency is the fitted concentration of half-maximal effect)
Procedure, shortened: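 CRCs from 8- or 11-point titrations (lowest final 0.59 nM NPC, 0.78 nM MIPE). Cell viability: CellTiter-Glo after 48 h incubation, 15 min room-temperature development, luminescence imaging.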

Measured: Potency

CCc1c(C)[nH]c2c1C(=O)C(CN1CCOCC1)CC2 (centres undefined)
inactive: [1] | [2] | [3] | [4]

Nc1nnnn1-c1ccccc1
inactive: [1] | [2] | [3] | [4]

COc1cc2nc(-c3ccc(N4CCN(C)CC4)cc3)nc(NCCN3CCOCC3)c2cc1OC
active: [1] 0.685 µM | [2] 0.769 µM | [3] 0.968 µM | [4] 0.432 µM

CC(C)(C)C(O)/C=C/c1ccc2c(c1)OCO2 (centres undefined)
inactive: [1] | [2] | [3] | [4]

O=C(O)c1ccc2cc(-c3ccc(O)c(C45CC6CC(CC(C6)C4)C5)c3)ccc2c1
inactive: [1] | [2] | [3] | [4]

Nc1ccccc1NC(=O)c1ccc(CNc2nccc(-c3cccnc3)n2)cc1
active: [2] 6.85 µM | [3] 12.2 µM
inactive: [1] | [4]

Nc1ccc(S(=O)(=O)Nc2ccccc2)cc1
inactive: [1] | [2] | [3] | [4]

CCCn1c(=O)c2[nH]c(C34CC5CC3C[C@@H](C5)C4)nc2n(CCC)c1=O
inactive: [1] | [2] | [3] | [4]

COc1cccc(OC)c1-c1cc(C(=O)NC2(C(=O)O)C3CC4CC(C3)CC2C4)nn1-c1ccnc2cc(Cl)ccc12 (centres undefined)
inactive: [1] | [2] | [3] | [4]

CCCCCN(CCC12CC3CC(CC(C3)C1)C2)C(=O)NCCCc1ccncc1
inactive: [1] | [2] | [3] | [4]

COc1ccc(-c2ccc3c(N4CCOC[C@H]4C)nc(N4CCOC[C@H]4C)nc3n2)cc1CO
active: [1] 0.0097 µM | [2] 0.0153 µM | [3] 0.0306 µM | [4] 0.0306 µM

NCCS
inactive: [1] | [2] | [3] | [4]

O=C(O)c1ccccc1O
inactive: [1] | [2] | [3] | [4]

NC(=O)c1ccc(I)c([N+](=O)[O-])c1
inactive: [1] | [2] | [3] | [4]

COc1cc2ncnc(-n3nc(-c4ccccn4)nc3N)c2cc1OC
active: [1] 13.7 µM | [2] 19.3 µM | [3] 7.69 µM | [4] 2.43 µM

Cc1cn(-c2cc(NC(=O)c3ccc(C)c(Nc4nccc(-c5cccnc5)n4)c3)cc(C(F)(F)F)c2)cn1
inactive: [1] | [2] | [3] | [4]

C=C1C(=CC=C2CCCC3(C)[C@@H]([C@H](C)C=CC=CC(O)(CC)CC)CC[C@@H]23)C[C@@H](O)C[C@@H]1O (some centres undefined)
inactive: [1] | [2] | [3] | [4]

O=C(Nc1ccccc1-c1cn2c(CN3CCNCC3)csc2n1)c1cnc2ccccc2n1
inactive: [1] | [2] | [3] | [4]

CN1CC[C@@H](c2c(O)cc(O)c3c(=O)cc(-c4ccccc4Cl)oc23)[C@@H](O)C1
active: [1] 0.544 µM | [2] 0.137 µM | [3] 0.217 µM | [4] 0.344 µM

COc1cccc2c1CCCC2CCCN1CCN(C2CCCCC2)CC1 (centres undefined)
inactive: [1] | [2] | [3] | [4]

Cc1cccc(C#Cc2ccccc2)n1
inactive: [1] | [2] | [3] | [4]

CC1(C)OC2=C(C(=O)c3ccccc3C2=O)[C@H](NCc2ccccc2)[C@H]1O
active: [1] 2.73 µM | [2] 3.06 µM | [3] 2.17 µM | [4] 0.863 µM

NC(CO)(CO)CCc1ccc(Sc2cccc(OCc3ccccc3)c2)cc1Cl
inactive: [1] | [2] | [3] | [4]

Cc1cccc(C)c1NC(=O)c1ccc(N)cc1
inactive: [1] | [2] | [3] | [4]

CCC(C)(Oc1ccc(C2(c3ccc(OC(C)(CC)C(=O)O)cc3)CCCCC2)cc1)C(=O)O (centres undefined)
inactive: [1] | [2] | [3] | [4]

N#CC[C@H](C1CCCC1)n1cc(-c2ncnc3[nH]ccc23)cn1
inactive: [1] | [2] | [3] | [4]

NC(=O)Nc1cc(-c2cccc(F)c2)sc1C(=O)N[C@H]1CCCNC1
active: [1] 1.22 µM | [2] 0.306 µM | [3] 1.53 µM | [4] 3.43 µM

C1Cc2[nH]nc(-c3nn[nH]n3)c2C1
inactive: [1] | [2] | [3] | [4]

CC[C@@H]1C(=O)N(C)c2cnc(Nc3ccc(C(=O)NC4CCN(C)CC4)cc3OC)nc2N1C1CCCC1
active: [1] 0.0769 µM | [2] 0.0485 µM | [3] 0.153 µM | [4] 0.0306 µM

N#C/C(=C1\SCC(c2ccccc2Cl)S1)n1ccnc1 (centres undefined)
inactive: [1] | [2] | [3] | [4]

CCOC(=O)c1cccnc1
inactive: [1] | [2] | [3] | [4]

OCCn1cc(-c2cnc3nnn(Cc4ccc5ncccc5c4)c3n2)cn1
inactive: [1] | [2] | [3] | [4]

NC(=O)C1CCCc2c1[nH]c1ccc(Cl)cc21 (centres undefined)
inactive: [1] | [2] | [3] | [4]

Cc1c(CN2CCN(C(=O)C(C)C)CC2)sc2c(N3CCOCC3)nc(-c3cnc(N)nc3)nc12
active: [1] 0.273 µM | [2] 0.137 µM | [3] 0.273 µM | [4] 0.217 µM

C[C@@H](O[C@H]1OCCN(Cc2n[nH]c(=O)[nH]2)[C@@H]1c1ccc(F)cc1)c1cc(C(F)(F)F)cc(C(F)(F)F)c1
inactive: [1] | [2] | [3] | [4]

COc1ncc(-c2ccc3nccc(-c4ccnnc4)c3c2)cc1NS(=O)(=O)c1ccc(F)cc1F
active: [1] 0.0485 µM | [2] 0.0097 µM | [3] 0.0172 µM | [4] 0.0343 µM

CS(=O)(=O)Nc1ccc([N+](=O)[O-])cc1Oc1ccccc1
inactive: [1] | [2] | [3] | [4]

COc1ccc(C2=N[C@H](c3ccc(Cl)cc3)[C@H](c3ccc(Cl)cc3)N2C(=O)N2CCNC(=O)C2)c(OC(C)C)c1
inactive: [1] | [2] | [3] | [4]

Nc1ccc(O)c([N+](=O)[O-])c1
inactive: [1] | [2] | [3] | [4]

Cn1cncc1[C@@](N)(c1ccc(Cl)cc1)c1ccc2c(c1)c(-c1cccc(Cl)c1)cc(=O)n2C
inactive: [1]
active: [2] 4.32 µM | [3] 2.43 µM | [4] 1.37 µM

CC[N+](C)(CC)CCOC(=O)C(O)(c1ccccc1)C1CCCCC1 (centres undefined)
inactive: [1] | [2] | [3] | [4]

CN(C)c1ccc(C2Nc3ccc4ccccc4c3C3=C2C(=O)CC(C)(C)C3)cc1Br (centres undefined)
inactive: [1] | [2] | [3] | [4]

CN(C)CCN(C)C(=O)c1ccc(NC(=O)Nc2ccc(-c3nc(N4CCOCC4)c4ccn(CC(F)(F)F)c4n3)cc2)cc1
active: [1] 0.0485 µM | [2] 0.0485 µM | [3] 0.0432 µM | [4] 0.0769 µM

CCCCCCCc1ccc(CCc2cccc(O)c2C(=O)O)cc1
inactive: [1] | [2] | [3] | [4]

NC(CO)C(=O)NNCc1ccc(O)c(O)c1O (centres undefined)
inactive: [1] | [2] | [3] | [4]

CC(=O)OCC(=O)[C@@]1(O)[C@H](C)C[C@H]2[C@@H]3C=C(C)C4=Cc5c(cnn5-c5ccccc5)C[C@]4(C)[C@@H]3[C@@H](O)C[C@@]21C
inactive: [1] | [2] | [3] | [4]

CCOC(=O)[C@@H](N)CCC(=O)N[C@@H](CSCc1ccccc1)C(=O)N[C@@H](C(=O)OCC)c1ccccc1
inactive: [1] | [2] | [3] | [4]

CCCCCCCCCCCCCC(=O)N[C@H](CO)[C@H](O)c1ccc([N+](=O)[O-])cc1
inactive: [1] | [2] | [3] | [4]

S=C(NCc1ccc2c(c1)OCO2)N1CCN(c2ncnc3c2oc2ccccc23)CC1
inactive: [1] | [2] | [3] | [4]

CC(=O)Oc1cccc(C)c1
inactive: [1] | [2] | [3] | [4]

O=C(O)[C@H](Cc1c[nH]c2ccccc12)N1C(=O)c2ccccc2C1=O
inactive: [1] | [2] | [3] | [4]

O=C1CCCC2=C1C(c1[nH]ncc1Cl)N=C(Nc1nc3ccccc3o1)N2 (centres undefined)
inactive: [1] | [2] | [3] | [4]

CC1(C)CCC(c2ccc(Cl)cc2)=C(CN2CCN(c3ccc(C(=O)NS(=O)(=O)c4ccc(N[C@H](CCN5CCOCC5)CSc5ccccc5)c(S(=O)(=O)C(F)(F)F)c4)cc3)CC2)C1
inactive: [1] | [2] | [3] | [4]

O=C(O)CCC1CCC(c2cc(F)ccc2F)(S(=O)(=O)c2ccc(Cl)cc2)CC1 (centres undefined)
inactive: [1] | [2] | [3] | [4]

COc1nc(C)cnc1NS(=O)(=O)c1cccnc1-c1ccc(-c2nnco2)cc1
inactive: [1] | [2] | [3] | [4]

CC(C)(C)C(O)C(Oc1ccc(Cl)cc1)n1cncn1 (centres undefined)
inactive: [5] | [6] | [7] | [8] | [10]
active: [9] 0.001 µM

CCCN(CCC)c1c([N+](=O)[O-])cc(S(N)(=O)=O)cc1[N+](=O)[O-]
active: [6] 48.6 µM | [7] 43.3 µM | [9] 38.6 µM | [10] 31.7 µM

C=C[C@@H]1CN2CCC1C[C@H]2[C@H](O)c1ccnc2ccccc12 (some centres undefined)
inactive: [5]

COC[C@H]1OC(=O)c2coc3c2[C@@]1(C)C1=C(C3=O)[C@@H]2CC[C@H](O)[C@@]2(C)C[C@@H]1OC(C)=O
active: [7] 0.469 µM | [8] 9.35 µM | [9] 0.296 µM | [10] 6.85 µM
inactive: [5]

CC(C)[C@H](CO)Nc1nc(Nc2ccc(C(=O)O)c(Cl)c2)c2ncn(C(C)C)c2n1
active: [2] 0.217 µM | [3] 3.85 µM
inactive: [4]
